According to PubChem BioAssay AID1986 (Sanford-Burnham Center for Chemical Genomics, 2009):
In all, about 290,000 compounds went through this assay and about 890 (0.31%) were called active. The sample holds actives, similar compounds and a random draw of the others, so the mix is not that of the screen. No stated cut-off is given here; in the data, active means inhibition mostly above about 52% (no sharp cut-off); inactive means mostly below about 76%.

Assay: inhibitors of HIV fusion peptide binding, primary screen, biochemical, uHTS, fluorescence dequenching (AID 1986)
Conditions: cell-free peptide binding, 30 min, stronger effect = higher value
[1] = measured here: repeat confirmation average inhibition, at 18.6 µM

SMILES	inhibition (at 20 µM)	inhibition [1] [%]
Cc1c(NC(=O)COC(=O)/C=C/c2ccc(Cl)cc2)c(=O)n(-c2ccccc2)n1C	-0.5% (inactive)	–
Cc1ccc(CSc2nc3ccccc3c(=O)n2CCCC(=O)NCc2ccco2)cc1	-1.1% (inactive)	–
Cc1cc(C2C(C#N)=C(N)SC(N)=C2C#N)c(C)s1	51.9% (active)	68.2
O=C(CCCN1C(=O)/C(=C/c2ccco2)SC1=S)Nc1cccc(C(=O)O)c1	59.9% (inactive)	12.3
Clc1ccccc1OCCn1nnc2ccccc21	-2% (inactive)	–
COc1ccc(OC)c(/C=C2\Oc3cc(OCC(=O)N4CC(O)C[C@H]4C(=O)O)ccc3C2=O)c1 (stereo not given in full)	2.3% (inactive)	–
Cc1c(C#N)c(O)[nH]c(=O)c1N=Nc1ccc(S(N)(=O)=O)cc1	12% (inactive)	–
COc1cc(/C=C2\SC(=Nc3ccccc3)N(Cc3ccco3)C2=O)ccc1OC(C)C(=O)O (stereo not given)	34.6% (inactive)	–
Cc1cc(-c2ccc(Cl)s2)n[nH]1	0% (inactive)	–
CCOC(=O)c1ccc(N2C(=O)c3n[nH]c(-c4ccco4)c3C2c2ccc([N+](=O)[O-])cc2)cc1 (stereo not given)	60.1% (active)	–
O=C(NCc1ccc2c(c1)OCO2)c1ccc(CSCc2ccccc2Cl)o1	0.4% (inactive)	–
O=C(N/N=C/c1cccc([N+](=O)[O-])c1)c1cc(-c2ccc3c4c(cccc24)CC3)n[nH]1	-6.3% (inactive)	–
CS(=O)(=O)C1=NSC2=NC(=O)/C(=C\c3ccc(-c4ccccc4)o3)C(=N)N21	34.9% (inactive)	–
O=c1c2ccc([N+](=O)[O-])c3cccc(c32)c2nc3ccccc3n12	10.2% (inactive)	–
CNc1ccc(Br)cc(C(=O)/C=C/c2ccc(Cl)cc2Cl)c1=O	61.5% (active)	–
Cc1onc(-c2ccccc2Cl)c1C(=O)Nc1ccc(Br)cc1	-0.2% (inactive)	–
Cc1ccc(OCC(=O)N/N=C\c2ccc(C)o2)c(C)c1	0.1% (inactive)	–
COc1cc(/C=C2\S/C(=N/S(=O)(=O)c3ccccc3)NC2=O)c([N+](=O)[O-])cc1OC	59.3% (inactive)	33.8
O=C(c1ccccc1)N1N=C(c2ccccc2)CC1c1ccccc1 (stereo not given)	1.1% (inactive)	–
O=C(Cc1ccc(Cl)cc1)Nc1cc(S(=O)(=O)N2CCOCC2)ccc1N1CCCC1	1.2% (inactive)	–
S=c1[nH]nc(-c2ccccc2)n1/N=C/C=C/c1ccco1	51.2% (inactive)	-0.2
CC(=O)c1ccc(N(C)C)c2c(N(C)C)cccc12	-0.7% (inactive)	–
O=C1/C(=C/c2ccco2)CCc2ccccc21	57.7% (active)	–
COc1ccccc1N1C(=N)S/C(=C\c2ccc(-c3ccccc3C(=O)O)o2)C1=O	54% (active)	–
Cc1ccc(N2C(=O)/C(=C\c3ccco3)SC2=S)cc1	71.5% (inactive)	-1.2
COC(=O)c1ccc2c(c1)C(C)(C)C(/C=C/c1ccc(O)cc1)=[N+]2C	111% (active)	–
COc1ccc(Cl)cc1Nc1nc(C)nc2c1nnn2Cc1ccccc1	-1% (inactive)	–

SMILES	inhibition (at 20 µM)	inhibition [1] [%]
O=[N+]([O-])c1cc(/C=N\Nc2nccs2)ccc1O	71.1% (active)	–
CC(=O)NCCn1c(SCC(=O)NCCC(C)C)nc2ccccc2c1=O	-1.8% (inactive)	–
CN(C)c1ccc(/C=C2\CCCCC2=O)cc1	3.4% (inactive)	–
COc1ccc2cc3[n+](cc2c1OC)CCc1cc2c(cc1-3)OCO2	-1.4% (inactive)	–
Cc1cc2nc3c(=O)n(C4CCCCC4)c(=O)[nH]c3nc2cc1N	66.8% (active)	–
CCOC(=O)C(=CNc1ccc(C(F)(F)F)cc1Cl)C(=O)OCC	0.9% (inactive)	–
COC(=O)c1ccc(N)cc1O	-0.9% (inactive)	–
O=C(O)c1nn(-c2cccc(Cl)c2)c(=O)cc1O	24.3% (inactive)	–
CC(C)c1ccc(C(=O)NCc2ccc(Cl)cc2)cc1	-2.4% (inactive)	–
CCCCCc1ccc(-c2cn(Cc3ccc(C(=O)c4ccccc4)cc3)nn2)cc1	1% (inactive)	–
Cc1c(NC(=O)c2c(F)cccc2F)c(=O)n(-c2ccccc2)n1C	0.4% (inactive)	–
Cc1ccc(N=Cc2cccc(O)c2O)c(C)c1	-1.8% (inactive)	–
O=C(NCc1ccco1)c1ccc(Cl)nc1	-2% (inactive)	–
O=C(COC(=O)c1ccc([N+](=O)[O-])s1)NC(c1ccccc1)c1ccccc1	0% (inactive)	–
Nc1c(C(=O)NC2CC2)sc2nc3c(c(-c4ccco4)c12)CC/C3=C/c1ccco1	64.6% (inactive)	21.7
Cc1cc(-c2csc(NC(=O)c3ccc(C#N)cc3)n2)c(C)n1Cc1ccccc1	15.9% (inactive)	–
O=C(COc1ncnc2ccccc12)Nc1cccc([N+](=O)[O-])c1	0.9% (inactive)	–
Cc1cc(N2CCOCC2)n2nc(C(F)(F)F)c(-c3ccccc3)c2n1	0.1% (inactive)	–
CC(C)N1CCc2c(sc(NC(=O)Cc3ccccc3)c2C#N)C1	-0.4% (inactive)	–
COC(=O)C(Cc1ccccc1)NC(=O)CSc1nc(C)cc(=O)[nH]1 (stereo not given)	-1.7% (inactive)	–
CCOC(=O)N/N=C/c1ccc(OCCSc2ccc(Cl)cc2)c(OC)c1	6.5% (inactive)	–
O=C1NC(=S)S/C1=C\C=C\c1ccc([N+](=O)[O-])o1	56.6% (active)	–
N#CC(c1ccccc1)C1CCN(Cc2ccccc2)CC1 (stereo not given)	0.8% (inactive)	–
N#C/C(=C\c1ccco1)C(=O)Nc1cccc2ncccc12	1.5% (inactive)	–
CCN(CC)c1ccc(-c2nc3cnccc3n2C)cc1	0.4% (inactive)	–
Cc1ccc(/C=C2\SC(=S)N(/N=C/c3cc([N+](=O)[O-])ccc3O)C2=O)o1	82.2% (active)	–
COc1ccccc1NS(=O)(=O)c1ccc(NN=C2CCCCC2)c([N+](=O)[O-])c1	-1.4% (inactive)	–
